“And” between values parts separate entries of the source, which are not always exact repeats. Equal entries are not always repeated. Results filed as inconclusive are left out. The source made the active and inactive calls. Unless noted, the call rests on the fitted dose curve; in most records, active means well fitted curve in the direction sought with a large enough effect in the repeat runs; inconclusive means weak or mixed curves; inactive means no such curve, though single readings can be large; an effect the other way counts as inactive or inconclusive.
Columns and labels:
[1] = qHTS assay to identify small molecule agonists of the vitamin D receptor (VDR) signaling pathway - cell viability counter screen (AID 743224); conditions: VDR-bla HEK293T viability, CellTiter-Glo luminescence, 16 h; series mostly up to 62.6 µM; further: nearly all actives have a fitted effect of over 50% in size
Outline: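 Cells: VDR-bla, 2,000/well, settled 4 h. Treatment: compounds in DMSO, 16 h, 37C/5% CO2. Readout: CellTiter-Glo luminescence after 30 min RT.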

[2] = qHTS assay to identify small molecule antagonists of the vitamin D receptor (VDR) signaling pathway - cell viability counter screen (AID 743225); conditions: VDR-bla HEK293T viability, CellTiter-Glo luminescence, 16 h; series mostly up to 61 µM; further: nearly all actives have a fitted effect of over 50% in size
Outline: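 Compounds were pinned onto VDR-bla HEK 293T cells together with 1-alpha,25-dihydroxyvitamin D3 at 3 nM final. After 16 h at 37C and 5% CO2 plus the reporter readout, cell viability was measured by CellTiter-Glo luminescence (30 min, room temperature).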

[3] = qHTS assay to identify small molecule agonists of the NFkB signaling pathway (AID 1159509; active means well fitted curve in the direction sought with a large enough effect in the signal ratio in the repeat runs, not every such curve was filed as active; the % refers to the signal ratio); conditions: NFkB-bla ME-180 cells, beta-lactamase FRET ratio, 5 h; series mostly up to 61 µM
Outline: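 Beta-lactamase reporter assay run in quantitative high-throughput format on an NF-kB-responsive ME-180 line, with 5 hr compound treatment and a FRET-based blue/green fluorescence readout.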

[4] = qHTS assay to identify small molecule agonists of the NFkB signaling pathway - cell viability counter screen (AID 1159515; calls by dose curve; further: nearly all actives have a fitted effect of over 55% in size); conditions: NFkB-bla ME-180 viability, CellTiter-Glo luminescence, 5 h; series mostly up to 61 µM
Outline: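 Cells are seeded (2,000 NFkB-bla ME-180 per well), rested overnight, and dosed with DMSO-dissolved compounds for 5 hr at 37 C. Viability is then read by CellTiter-Glo luminescence after 30 min at room temperature.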

[5] = qHTS assay to identify small molecule agonists of the endoplasmic reticulum stress response signaling pathway (AID 1159516; active means well fitted activation curve with a large enough effect in the signal ratio in the repeat runs, not every such curve was filed as active; the % refers to the signal ratio); conditions: ESRE-bla HeLa, ER stress beta-lactamase reporter, 5 h; series mostly up to 61 µM
Outline: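 Cells are seeded at 1,500 per well and incubated overnight. Compounds in DMSO are added for 5 hr at 37 C, then beta-lactamase FRET substrate for 2 hr at room temperature, and fluorescence at 460 and 530 nm is measured.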

[6] = qHTS assay to identify small molecule antagonists of the retinoid-related orphan receptor gamma (ROR-gamma) signaling pathway - cell viability counter screen (AID 1159520); conditions: Tet-on RORgamma CHO cells viability, ATP luminescence, 16 h; series mostly up to 92.4 µM; further: nearly all actives have a fitted effect of over 50% in size
Outline: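 Tet-on ROR gamma CHO cells (1,000/well) were plated 4 hr, given compounds in DMSO for 2 hr at 37 C, then induced with 1 uM final doxycycline for 16 hr. Viability was read as ATP by CellTiter-Glo luminescence after 30 min.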

[7] = target: Nuclear receptor ROR-gamma (Homo sapiens) (UniProt P51449); test: qHTS assay to identify small molecule antagonists of the retinoid-related orphan receptor gamma (ROR-gamma) signaling pathway (AID 1159521;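 further: CHO cells with doxycycline inducible ROR-gamma driving an RORE luciferase reporter; top concentration of the series differs between compounds; nearly all actives have a fitted effect of over 50% in size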); conditions: Tet-on RORgamma CHO cells, RORE-luciferase, 16 h; series mostly up to 92.4 µM
Outline: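 Test compounds were applied to Tet-on RORγ CHO cells 2 h ahead of doxycycline hyclate (1 uM final). Luciferase reporter activity was quantified by luminescence after 16 h at 37 C and 5% CO2.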

[8] = qHTS assay to identify small molecule agonists of the AP-1 signaling pathway - cell viability counter screen (AID 1159525; calls by dose curve; further: nearly all actives have a fitted effect of over 55% in size); conditions: ME-180 AP-1-bla cells viability, ATP luminescence, 5 h; series mostly up to 76.8 µM
Outline: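 Each titration point was normalised to DMSO and tetra n-octyl ammonium bromide controls. The read was Cell Titer Glo luminescence after 30 min at RT, following 5 h compound exposure of ME-180 AP-1-bla cells at 37 °C.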

[9] = qHTS assay to identify small molecule agonists of the AP-1 signaling pathway (AID 1159526; calls by dose curve; further: potency means the concentration at half of the fitted maximal effect); conditions: ME-180 (cervical carcinoma) AP-1-bla reporter, beta-lactamase FRET ratio, 5 h; series mostly up to 76.8 µM

Measured: Potency

N[C@H](Cc1c[nH]c2ccccc12)C(=O)O
inactive: all assays above

CC(=O)CCC=C(C)C
inactive: all assays above

CCO[Si](CCCN)(OCC)OCC
inactive: all assays above

CCCCCCO
inactive: all assays above

CN1C(=O)CC[C@H]1c1cccnc1
inactive: all assays above

CC(=O)OCc1ccccc1
inactive: all assays above

CCCCCCCCCCCCCCCC(=O)OC(C)C
inactive: all assays above

CC(CCO)CC(C)(C)C (configuration not stated)
inactive: all assays above

CCCCCC(=O)O
inactive: all assays above

CC(C)OP(=O)(CP(=O)(OC(C)C)OC(C)C)OC(C)C
inactive: all assays above

COc1ccc(C)cc1N
inactive: all assays above

NCCN1CCNCC1
inactive: all assays above

CCOC(=O)n1ccn(C)c1=S
inactive: all assays above

CCCCCCCCCCN
inactive: all assays above

CCCCC(C=O)CC (configuration not stated)
inactive: all assays above

O=C(O)c1ccccc1C(=O)O
inactive: all assays above

CC1(C)S[C@@H]2[C@H](NC(=O)COc3ccccc3)C(=O)N2[C@H]1C(=O)O
inactive: all assays above

CCOCCOCCOCCO
inactive: all assays above

CCCCCCC=O
inactive: all assays above

C=Cc1ccc(C)cc1
inactive: all assays above

CSc1ccc(Cl)cc1
inactive: all assays above

CN(C)c1ccc(Cc2ccc(N(C)C)cc2)cc1
inactive: all assays above

CCCCCCCCCCO
inactive: all assays above

O=C1c2ccccc2CCc2ccccc21
active: [9] 35.4 µM and 23.9 µM
inactive: all other assays above

OCc1cccc(Oc2ccccc2)c1
inactive: all assays above

O=C(O)Cn1c(=O)n(Cc2ccc(Br)cc2F)c(=O)c2ccc(Cl)cc21
inactive: all assays above

CC(C)(Oc1ccc(CCNC(=O)c2ccc(Cl)cc2)cc1)C(=O)O
inactive: all assays above

COc1ccc(N)c(C)c1
inactive: all assays above

Nc1ccc(Cl)c(N)c1
inactive: all assays above

CC(C)CC(C)O (configuration not stated)
inactive: all assays above

COCCCN
inactive: all assays above

N#Cc1ccccc1
inactive: all assays above

C=CC(C)CCCC(C)(C)O (configuration not stated)
inactive: all assays above

C=CCc1ccc(OC)c(OC)c1
inactive: all assays above

CC(=O)Oc1ccc(C)cc1
inactive: all assays above

COCCOC(=O)c1ccccc1C(=O)OCCOC
inactive: all assays above

CC1(C)OC[C@@H]2O[C@@]3(C(=O)O)OC(C)(C)O[C@H]3[C@@H]2O1
inactive: all assays above

NCCCCCCN
inactive: all assays above
